Measurements as given in PubChem BioAssay (NCI).
The panel holds about 83,000 compounds, 20% with a hit somewhere; the sample as a whole holds those more often.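 Results are percent growth after 48 hours of single-concentration exposure. 100 means growth as in untreated cells, lower positive values show inhibition; negative values down to -100 show cell death.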 Values without a mark were called inactive. The calls were made as follows: active = growth percent below 10; inactive = the rest.

These molecules were tested on HL-60(TB) leukemia (assay: NCI-60 one-dose screen, 48 h (100 = growth as untreated, 0 = no growth, -100 = all killed)). Details: 10 µM unless noted.

Compound	growth [%]
O=C(Nc1nc2ccc([N+](=O)[O-])cc2s1)Nc1ccccc1Br	37.1
CCCCCCN1C=C/C(=C\C(=O)n2ccc3ccccc32)c2ccccc21	24.7
CC(Nc1c(C#N)cnc2ccc(-c3cnc(N)nc3)cc12)c1ccccc1 (stereo not given)	20.1
Cc1ccc(-n2cc(/C=C/C(=O)c3ccc(O)cc3)c(-c3ccc(S(C)(=O)=O)cc3)n2)cc1	27.5
O=C1[C@H]2Cc3c([nH]c4ccccc34)[C@@H](c3ccc(Cl)cc3)N2C(=O)CN1C1CCN(Cc2c(Cl)cccc2Cl)CC1	108
